Measured values as given in PubChem BioAssay AID504842 (National Center for Advancing Translational Sciences (NCATS), 2011).
Screen size: about 330,000 compounds; about 100 (0.03%) were called active. Roughly 1% stayed inconclusive and do not appear here. The call rests on the fitted dose curve; in most records, active means well fitted inhibition curve with a large enough effect; inconclusive means small, poorly fitted or top-dose-only effect; inactive means flat fitted curve, though single readings scatter. The full list was thinned out, with actives kept by preference.

Test system: Chaperonin Mm-Cpn (Methanococcus maripaludis)
Assay: Inhibitors of TCP-1 ring complex (TRiC) of Methanococcus maripaludis (MmCpn): qHTS; further: nearly all actives have a fitted effect of over 80% in size;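 on Potency: enzyme at 25 nM with ATP substrate at 10 µM during the reaction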
Settings: purified Mm-Cpn ATPase, ADP Transcreener TR-FRET; series mostly up to 76.9 µM
Source text: The eukaryotic chaperonin TRiC (for TCP-1 ring complex) is an essential and conserved chaperone required for the folding and activation of 10-15% of the proteins encoded by the human genome. […] The TRiC complex consist of two stacked 7-9 membered rings, each containing a central cavity. Substrates are folded within the cavity in an ATP-dependent manner. TRiC is a complex of eight different, essential proteins. As each of the genes encoding the eight subunits is essential for cell viability and no protocol has been developed to over-express this enzyme to high levels. That is why several groups studying the TRiC chaperonin have turned to the archaeal homolog of TRiC, Methanococcus maripaludis (Mm-CPN), and have used this enzyme as a model system for the study of the type II chaperonin family. Small molecule inhibitors of the Mm-CPN enzyme would be extremely useful to study the mechanism of chaperonin activity. Importantly, TRiC and Mm-CPN both require ATP hydrolysis for function. Furthermore, the ATP binding sites are highly conserved among these type II chaperonins. This provides us with an easy, well tested and straightforward assay to identify inhibitors of chaperonin activity. The Mm-CPN assay was developed in 1536-well plate format using the HTRF Transcreener ADP assay kit (Cisbio, Bedford, MA). This assay applied the time resolved fluorescence resonance energy transfer (TR-FRET) principle. ATP in the presence of Mm-CPN is converted to ADP + Pi. An antibody labeled with Eu3+-Cryptate specific and bound to ADP labeled with […] (d2) competes with the unlabeled ADP generated by Mm-CPN. The resulting TR-FRET signal is inversely proportional to the concentration of ADP in the sample. In this assay a reduction in TR-FRET signal is observed with ATP turnover. NIH Chemical Genomics Center [NCGC] NIH Molecular Libraries Probe Centers Network [MLPCN] MLPCN Grant: DA030554-01A1 Assay Submitter (PI): Judith Frydman, Stanford University
Purified Mm-CPN was supplied by the laboratory of Dr. Judith Frydman. Protein samples were stored at -80C as single use aliquots. Protein was thawed in ambient temperature water bath and placed on ice once thawed. Buffer was prepared fresh day of screen. The buffer composition below was used to prepare the working solution of the Mm-CPN protein and ATP substrate. The buffer is comprised of 30 mM TRIS pH 7.4, 100mM KCl, 5mM MgCl2, and 1mM DTT. A final concentration of 25nM Mm-CPN and 10uM ATP per well were used in the screen. Instructions according to the manufacturer were followed for the ADP Transcreener kit. Used 1536 well Greiner white, medium binding (MB), solid bottom plates. Plates were read on the PerkinElmer EnVision plate reader using Excitation = 320 nm and Emission = […], 665 nm. Protocol- 1.Dispense 1.5ul per well of working [Mm-CPN] = 50nM (or 75 ng / well) 2.Spin plate at 1000 rpm for 30 seconds 3.23nl of compound transferred per well 4.Incubate at 37degC for 10 minutes 5.Dispense 1.5ul per well of working [ATP] = 20uM 6.Incubate at 37degC for 30 minutes 7.Dispense 3ul per well of Anti-ADP Cryptate / ADP-d2 mix (prepared as instructed by Cisbio) 8.Incubate at ambient for 30 minutes 9.Read using EnVision
On the % scale 0 is the no-effect control and ±100 the full control effect; potency means the concentration at half of the fitted maximal effect.

Potency, active:
Cc1ccc(-c2nc(-c3cccnc3)sc2CC(=O)Nc2ccc(C)c(Cl)c2)cc1 28.2 µM, CCc1ccc(Nc2n[n+](-c3ccccc3)c(-c3cccc(Cl)c3Cl)s2)cc1 56.2 µM, COc1ccccc1-c1sc2ccccc2c1-c1ccc(C(C)=O)cc1 31.6 µM

Potency, inactive:
COc1ccc(CNC(=O)CN2C(=O)NC3(CCCc4sccc43)C2=O)cc1 (configuration not stated), COc1ccc(-c2[nH]ncc2CN(Cc2nccn2C)C(C)C)cc1F, CC(=O)c1ccc(NC(=O)CCNS(=O)(=O)c2cc(Br)cnc2N)cc1, CCOC(=O)C1=C(CSc2nnnn2C)N(C)C(=O)NC1c1ccccc1 (configuration not stated), CC(C)(C)NC(=O)CN(C(=O)c1ccc(Cl)nc1)c1cccc2ccccc12, COc1ccc(OC)c(S(=O)(=O)N(C)CC(=O)N2CCN(c3ccccc3)CC2)c1, COc1ccc([C@H]2CC(=O)C=C(/C=C/c3ccc(Cl)cc3)C2)cc1, CSc1nc(-c2ccco2)nn1C(=O)c1ccccc1Cl, CC(C)c1ccc(N2CCN(C(=O)c3ccccc3NC(=O)/C=C(\C(=O)O)c3ccccc3)CC2)cc1, COc1ccc(-n2c(C)nn(CC3CC3)c2=O)cc1, CCCCc1ccc(NC(=O)CN2C(=O)NC(Cc3ccccc3)C2=O)cc1 (configuration not stated), CCOC(=O)c1sc(NC(=O)CSc2nc3c(c(=O)n2-c2ccccc2)SCC3)c(C(=O)OCC)c1C, CCOC(=O)c1c(N)c(C#N)nn1-c1ccccc1C(=O)OC, CCc1ccc(Nc2nnc(SCC(=O)c3ccc4c(c3)NC(=O)CO4)s2)cc1, Cc1ccc2nc(SCc3nnc(-c4ccccc4[N+](=O)[O-])o3)c(C#N)cc2c1, Cc1cccc(N2CCN(S(=O)(=O)c3ccc4[nH]c(=O)c(=O)[nH]c4c3)CC2C)c1 (configuration not stated), COC(=O)c1ccc(/C=C/c2c(-c3ccc(OC)cc3)sc3ccccc23)cc1, CCOC(=O)c1cc(-c2ccc(Cl)s2)nc2c1c(C)nn2C, CCCOC1CCCN(Cc2cn(C)nc2-c2ccccc2F)C1 (configuration not stated), CCOC(=O)c1ccccc1NC(=O)COC(=O)C(Cc1c[nH]c2ccccc12)NC(C)=O (configuration not stated), CC(=O)c1nn(-c2cccc(C(F)(F)F)c2)c(=O)[nH]c1=O, Cc1ccc(NC2=C(Cl)C(=O)OC2OC(=O)c2ccccc2C)cc1 (configuration not stated), COc1cccc(-n2c(N)cc(=O)nc2SCC(=O)Nc2cc(C)on2)c1, CC(C)CNC(=O)C(=O)Nc1ccc(N(C)C)cc1, O=C(CCc1ccccc1)Nc1ccnn1C1CCN(Cc2ccc(OCCO)cc2)CC1, O=C(CN1CCCSc2ccccc21)N1CCN(S(=O)(=O)c2ccccc2)CC1, CC(C)CN(C(=O)c1ccc2c(c1)OCO2)C1CCS(=O)(=O)C1 (configuration not stated), CC(C)N(C(=O)Cn1cc(SCC(=O)N2CCCC2)c2ccccc21)C(C)C, Cc1ccc2[nH]c(=O)c(CN(C)S(=O)(=O)c3cccc4nonc34)cc2c1, O=C1CC(=O)Nc2cc(S(=O)(=O)N3CCN(c4cccc(C(F)(F)F)c4)CC3)ccc2N1, C/C=N/N(c1ccccc1)c1ccccc1, CCOc1ccc(C(CCc2ccccc2)NC(=O)c2ccc(OC)c(OC)c2)cc1OCC (configuration not stated), O=C(CN1CCN(C(=O)c2ccco2)CC1)Nc1ccc(Cl)c(C(F)(F)F)c1, Cc1cc(Cl)ccc1NNC(=O)c1snnc1C, NC(=O)CN1CCCC1c1ccc2c(c1)OCCO2 (configuration not stated), CC(C)(CNC(=O)Cc1ccc(Cl)cc1Cl)N1CCOCC1, Cn1c2cc(B(O)O)sc2c2cnn(Cc3ccccc3F)c(=O)c21, CSc1nc2ccccc2cc1/C=C(\C#N)c1ccc(Cl)cc1Cl, Cc1ccc(-n2nc3c(=O)n(C(C)C(=O)NCc4ccc5c(c4)OCO5)nc(C)c3c2C)cc1 (configuration not stated), Cc1cccc(N(C(=O)Cc2cccs2)C(C(=O)NC2CCCC2)c2ccsc2)c1 (configuration not stated), O=C(COC(=O)Cn1[nH]c(=O)c2ccccc2c1=O)Nc1ncc(Cl)cc1Cl, Cn1c(=O)c2c(n(Cc3ccccc3)c1=O)NC(=O)C2CC(=O)N1CCc2ccccc2C1 (configuration not stated), CC(C)N(C)C(=O)CCc1nnc(CCc2c[nH]c3ccccc23)o1, CCOc1ccccc1NS(=O)(=O)c1cc2c3c(c1)C(C)C(=O)N3CCC2 (configuration not stated), CCn1cc(C(=O)NCc2ccc(OC)cc2OC)c(=O)c2ccc(C)nc21, CCCN1CCn2c3c(c4cc(Br)ccc42)CCCC31 (configuration not stated), COc1ccc2sc(-c3ccccc3OC)c(-c3ccc(OCCN4CCCC4)cc3)c2c1, COc1ccc(F)cc1C(=O)COC(=O)c1n[nH]c(=O)c2ccccc12, O=C(Nc1cccc(C(=O)NC2CC2)c1)c1ccc(F)c(S(=O)(=O)N2CCOCC2)c1, c1csc(-c2nnc(COc3ccc4c(c3)OCO4)o2)c1, Cc1ccccc1N1CCN(CCCN2C(=O)C3CCCCN3C2=O)CC1 (configuration not stated), O=S1(=O)CCC(NC(=S)SCc2ccccc2Br)C1 (configuration not stated), C=CCN1C(=O)c2ccc(C(=O)N3CCC(C(=O)OCC)CC3)cc2C1=O, Cc1ccc(S(=O)(=O)N2CCCC2C(=O)OCc2nc3sc(C)c(C)c3c(=O)[nH]2)cc1 (configuration not stated), C=C(C)c1cccc(C(C)(C)NC(=O)NC2CCCC2)c1, Nc1c(Cl)cc(S(N)(=O)=O)cc1S(N)(=O)=O, Nc1ccc(Cl)c(S(=O)(=O)Nc2ccccc2Cl)c1, COc1cc(Br)c(-c2sc(Nc3ccccc3)n[n+]2-c2ccccc2)cc1OC, CN(C)CCN=c1cc(-c2ccccc2)oc2ccc(Cl)cc12, CCOC(=O)Cc1csc(SCc2cc(=O)oc3cc(O)ccc23)n1, CC(=O)Nc1cccc(C(=O)OCN2C(=O)c3ccccc3C2=O)c1, O=C(c1c(F)cccc1F)N1CCN(c2ncc(Br)cn2)CC1, O=C(CSc1nnc(-c2ccncc2)o1)Nc1cccc(Cl)c1, Cc1cccc(C)c1NC(=O)C(Cl)C(=O)c1ccccc1 (configuration not stated), CCN(CC)S(=O)(=O)c1ccc(CNC(=O)CN2C(=O)NC3(CCc4ccccc43)C2=O)cc1 (configuration not stated), CCCOc1ccc(C(=O)C(CCC(CNCC)C(=O)c2ccc(OCCC)cc2)CNCC)cc1 (configuration not stated), O=C(Cn1nc([N+](=O)[O-])nc1Br)NC1CCCCC1, CCOc1ccccc1N1CCN(C(=O)c2ccc3[nH]c(C)c(C)c3c2)CC1, CCOC(=O)C1=C(CC)OC(N)=C(C#N)C1c1ccc(F)cc1F (configuration not stated), Cc1ccc(NC(=O)Cn2cccc2C2=NC(c3ccccc3)CO2)c(C)c1 (configuration not stated), CC(=O)Nc1ccc(Nc2ncnc3c2nnn3Cc2ccccc2Cl)cc1, CC(=O)NC(c1cccs1)c1cc(Br)c2cccnc2c1O (configuration not stated), CC(=O)Nc1cccc2c1[n+]([O-])c(C)c(C)[n+]2[O-], O=C(CCNS(=O)(=O)c1ccccc1)NCCCc1ccccc1, Cn1c(=O)n(C)c2cc(CNc3ccc(N4CCOCC4)c(C(=O)O)c3)ccc21, Cc1nc(-c2ccc(F)cc2)c(CC(=O)Nc2cccc(S(=O)(=O)N3CCOCC3)c2)s1, Cc1ccc(S(=O)(=O)N(Cc2cccc([N+](=O)[O-])c2)C(=O)N2CCN(C)CC2)cc1, O=C(NCc1ccccc1CN1CCCC1)C1CCN(S(=O)(=O)c2ccc(Cl)cc2)CC1, Cn1c2ccc(F)cc2c2nnc(NN)nc21, CN(C(=O)CSc1nnc(C2CC2)n1C)C1CCCc2ccccc21 (configuration not stated), Cn1c(N)c(C(=O)COC(=O)c2cccc(S(=O)(=O)N3CCOCC3)c2)c(=O)n(C)c1=O, Cc1nc(NC2=NC(C(=O)Nc3ccc(Cl)cc3)CC(=O)N2)nc2ccccc12 (configuration not stated), CC(=O)NC(NC(=S)Nc1c(C)n(C)n(-c2ccccc2)c1=O)C(Cl)(Cl)Cl (configuration not stated), Cc1ccc(C)c(N(CC(=O)NCc2ccco2)C(=O)CCC(=O)Nc2ccccn2)c1, CC(C)OC(=O)C(C#N)c1nc2ccccc2nc1N1CCN(Cc2ccc3c(c2)OCO3)CC1 (configuration not stated), CC(C#N)(NC(=O)CN1CCN(S(=O)(=O)c2cc(C(F)(F)F)ccc2Cl)CC1)C1CC1 (configuration not stated), Cc1ccc(S(=O)(=O)N2CCCCC2)cc1NC(=O)CCNC(=O)c1ccccc1, CC(=O)N(C)c1ccc(NC(=O)C(F)(F)F)cc1, CCOCc1c(C(=O)N2CCN(Cc3ccc(Br)s3)CC2)oc2ccccc12, CCOC(=O)c1c(CNCc2ccccc2F)c2sc(C)cc2n1C, CCc1nnc(NC(=O)C2CCN(C(=O)c3ccccc3C)CC2)s1, CSCC[C@H](NC(=O)CCCn1nnc2ccccc2c1=O)C(=O)O, CC1CCN(c2ccc(C(=O)NCc3ccc4c(c3)OCO4)cc2[N+](=O)[O-])CC1, CCCSC1=C(C#N)C(c2ccccc2C)C(C(=O)OC)C(=O)N1 (configuration not stated), NC(=O)N1CCCC1C(=O)Nc1ccc(Cl)c(Cl)c1 (configuration not stated), CC(=O)Nc1cccc(C(=O)OCC(=O)NCc2cc(C)c(O)c(C)c2)c1, O=C(O)C1CCN(C(=O)c2cc(F)cc3c2OCOC3)CC1, Cc1ccccc1NC(=O)CCNS(=O)(=O)c1ccc2[nH]c(=O)oc2c1, N#Cc1ccc(-c2nc3cc(C#N)c(C#N)cc3nc2-c2ccccc2)cc1C#N, CCOc1ccc(NC(=O)CN(C)C(=O)c2cccc(S(=O)(=O)N3CCCC3)c2)cc1OCC, Cc1cc(NC(=O)/C=C/C(=O)N(c2ccccc2C)C(C(=O)NC2CCCC2)c2ccc(F)cc2)no1 (configuration not stated), CC1(C)C/C(=C(/C#N)C(N)=O)CCO1

activity, negative = inhibition, inactive:
Cc1cc2c(c(=O)n1Cc1ccccc1)C1O[C@](CCCCN3C(=O)c4ccccc4C3=O)(Cc3ccccc31)O2 -15.5% [at 15.4 µM], O=C1OC2(CCCCC2)CC2=C1C1O[C@](c3ccsc3)(Cc3ccccc31)O2 -2.46% [at 15.4 µM]
